# Results filed as inconclusive are left out. Entries that show only a call come without a potency. More than one record can exist for a structure, and the calls need not agree. Calls of active or inactive are those of the source. The call rests on the fitted dose curve; in most records, active means well fitted cell-killing curve with a large enough effect in the repeat runs (not every such curve was filed as active); inconclusive means weak or mixed curves, or effect the other way; inactive means no such curve, though single readings can be large or run the other way.
# Assay: qHTS assay to identify small molecule antagonists of the farnesoid-X-receptor (FXR) signaling pathway - cell viability counter screen (AID 743221); further: nearly all actives have a fitted effect of over 50% in size
# Settings: FXR-bla HEK293T viability, CellTiter-Glo luminescence, 16 h; series mostly up to 62.6 µM
# From the text: National Center for Advancing Translational Sciences [NCATS]
# NIH Chemical Genomics Center [NCGC]
# U.S. Environmental Protection Agency [EPA]
# National Institutes of Environmental Health Sciences [NIEHS]
# National Toxicology Program [NTP]
# U.S. Food and Drug Administration [FDA]
# The farnesoid-X-receptor (FXR), a nuclear hormone receptor, is highly expressed in liver, intestine, kidney and adrenal cortex. Natural ligands of FXR are the bile acids (Cholic acid, Chenodeoxy cholic acid etc). FXR is an important regulator of diverse metabolic pathways, including the bile acid homeostasis, lipid and glucose metabolisms. FXR regulates the expression of target genes by binding either as a monomer or as a heterodimer with the retinoid X receptor (RXR). Numerous studies have reported that FXR exerts protective function during cholestasis, diabetes, liver regeneration, and cancer. To identify compounds that inhibit FXR signaling, GeneBLAzer FXR-UAS-bla HEK 293T cell line (Invitrogen, Carlsbad, CA) containing a beta-lactamase reporter gene under the control of a UAS response element was used to screen the Tox21 10K compound library. The cytotoxicity of the Tox21 compound library against the FXR-bla cell line was tested in parallel by measuring the cell viability using CellTiter-Glo assay in the same wells.
# Tox21 Assay Protocol Summary:
# FXR-bla cells were dispensed at 5000 cells/5uL/well in 1536-well black wall/clear bottom plates using a Multidrop Combi (Thermo Fisher Scientific, Waltham, MA) dispenser. After the assay plates were incubated at 37 C and 5% CO2 for 5 h, 23 nL of compounds dissolved in DMSO, positive controls or DMSO only was transferred to the assay plate by a Pintool station (Kalypsys, San Diego, CA), followed by addition of 1 uL Chenodeoxycholic acid (50 uM, final concentration in the wells). The assay plates were incubated at 37C for 16 h. After 1 uL of LiveBLAzerTM B/G FRET substrate was added using a Bioraptr Flying Reagent Dispenser (FRD) workstation (Beckman Coulter, Indianapolis, IN), the plates were incubated at room temperature for 2 h, and fluorescence intensity was measured by an Envision plate reader (PerkinElmer, Shelton, CT). For cell viability readout that measures cytotoxicity, 4uL/well of CellTiter-Glo reagent was added into the assay plates using a Bioraptr FRD. After 30 min incubation at room temperature, the luminescence intensity in the plates was measured using a ViewLux plate reader (PerkinElmer).
# Potency means the concentration at half of the fitted maximal effect.
Structure (SMILES),Potency,"activity change, negative = cytotoxicity"
Cc1c(F)c(F)c(COC(=O)C2C(/C=C(\Cl)C(F)(F)F)C2(C)C)c(F)c1F (stereo not given),inactive,–
O=[Se]=O,inactive,–
C[C@]12CC[C@H]3[C@@H](CCC4=CC(=O)CC[C@@H]43)[C@@H]1CC[C@@H]2OC(=O)CCC1CCCCC1,inactive,–
NNC(=O)c1cccnc1,inactive,–
Nc1ccc([N+](=O)[O-])cc1[N+](=O)[O-],inactive,–
C/C(=C\c1ccccc1)[N+](=O)[O-],43.6 µM (active),–
N#C/C(N)=C(/N)C#N,inactive,–
c1ccc(C2CC2)c(OCC2=NCCN2)c1,inactive,–
Cl/C=C\C[N+]12CN3CN(CN(C3)C1)C2,inactive,–
O=C(CBr)Nc1ccc(Cl)cc1C(=O)c1ccccc1F,inactive,–
CC(C)(OO)c1ccccc1,inactive,–
COP(=S)(OC)Oc1ccc([N+](=O)[O-])cc1Cl,inactive,–
ClCCCCBr,inactive,–
CC(=O)CCC(C)=O,inactive,–
CCCCCCCCCCOC(=O)c1ccccc1C(=O)OCCCCCCCCCC,inactive,–
O=NN1CCCCCC1,inactive,–
[CH3][Sn]([CH3])([Cl])[Cl],55.9 µM (active) and inactive,–
O=S(=O)(Cl)c1ccccc1,inactive,–
CO/C=C(/C(=O)OC)c1ccccc1COc1cccc(C(F)(F)F)n1,inactive,–
CCC(Cl)CCl (stereo not given),inactive,–

Structure (SMILES),Potency,"activity change, negative = cytotoxicity"
O=C1c2ccccc2C(=O)C1C(=O)C(c1ccccc1)c1ccccc1,inactive,–
CS/C(C)=N/OC(=O)N(C)SN(C)C(=O)O/N=C(\C)SC,inactive,–
S=C=NCc1ccccc1,inactive,–
CCCCNP(N)(N)=S,inactive,–
ClP(Cl)(Cl)(Cl)Cl,inactive,–
COc1c(C(C)(C)C)cc([N+](=O)[O-])c(C)c1[N+](=O)[O-],inactive,–
O=C(CBr)c1ccccc1,inactive,–
Nc1nc(=S)[nH][nH]1,inactive,–
CN(C)c1ccc(N(C)C)cc1,inactive,–
O=[N+]([O-])c1cc(C(F)(F)F)cc([N+](=O)[O-])c1Cl,inactive,–
NCC(CC(=O)O)c1ccc(Cl)cc1 (stereo not given),–,3.53% [at 0.55 µM] (inactive)
O=C(NC(=O)c1c(F)cccc1F)Nc1ccc(OC(F)(F)C(F)OC(F)(F)F)c(Cl)c1 (stereo not given),inactive,–
CCOP(O)OCC,inactive,–
COc1cc(Cl)c(OC)cc1Cl,inactive,–
Cc1ccccc1C(=O)Nc1cccc(OC(C)C)c1,inactive,–
CCOC(=O)COc1cc(-c2nn(C)c(OC(F)F)c2Cl)c(F)cc1Cl,inactive,–
Clc1ccc(C(OCCN2CCCCC2)c2ccccc2)cc1 (stereo not given),inactive,–
CCCN(CCCl)c1c([N+](=O)[O-])cc(C(F)(F)F)cc1[N+](=O)[O-],inactive,–
CCBr,inactive,–
COc1cc(CC(C)N)cc2c1OCO2 (stereo not given),inactive,–
